We go through 36 compounds from PubChem BioAssay.

SMILES strings stand for the structures. A number with no mark means an inactive call. Active and inactive are the calls of the source.

The nature of this assay: S. cerevisiae growth modulation with rapamycin, primary screen, strain BY4716, OD600, 96 h (AID 1091). Also: test concentration not given here. To be noted: higher = more signal, called active from +8 up or from −8 down.
Regarding `C=CCC(OC(C)=O)[C@@H]1[C@@H](N(Cc2cccc3ccccc23)C(=O)c2ccc(-c3ccccc3)cc2)c2cc(OCCCO)ccc2N1C(=O)Cc1ccc2ccccc2c1` (stereo partly specified), the z-score is -0.26.

With `O=C(NC1CC1)[C@@H]1c2ccccc2C(=O)N(Cc2ccc(OC(F)(F)F)cc2)[C@H]1c1ccc(CO)cc1`, the z-score is -1.51.

As to `O=C(NC1CC1)[C@@H]1c2ccccc2C(=O)N(CC23CC4CC(CC(C4)C2)C3)[C@H]1c1ccc(CO)cc1`, the z-score was -0.437.

Turning to `CC(=O)NCCCC[C@@H]1NC(=O)[C@H]2C[C@@H](C(=O)NCCCCCCNC(=O)CS)[C@@H](c3cccc(OCCO)c3)N2C1=O`, the z-score was 1.28.

In the case of `O=C1O[C@@H](c2ccccc2)[C@@H](c2ccccc2)N2[C@@H](c3ccc(OCCO)cc3)[C@]3(C(=O)Nc4ccc(C#CC5(O)CCCCCC5)cc43)[C@@H](C(=O)O)[C@H]12`, the z-score was 0.757.

As to `COC(=O)[C@@]1(Cc2ccccc2)[C@H]2c3cc(C(=O)N(C)C)n(Cc4ccc(C(F)(F)F)nc4)c3C[C@H]2CN1C(=O)c1ccccc1`, the z-score is 1.67.

Turning to `CN1C(=O)C2C(C1=O)C1C=C(c3ccc(CO)cc3)C2C(C2CC2)N1C` (stereo unspecified), the z-score was 2.59.

Take `O=C1C=C(c2ccccc2)C(=O)C2=C1CC([C@H]1Oc3ccccc3S(=O)(=O)N3CCC[C@@H]13)=CC2`: the z-score was 13.4 (active).

For the compound `C=C(COC)C(=O)CC[C@@H](OC(C)=O)c1ccccc1OCCO`, the z-score is -1.51.

Regarding `COCCOC(=O)N1C(=O)[C@@]2(c3cc(C#CCCO)ccc31)[C@H](c1ccccc1OCCO)N1[C@H](c3ccccc3)[C@H](c3ccccc3)OC(=O)[C@H]1[C@@H]2C(N)=O`, the z-score is 2.99.

Turning to `CCCCCCc1nc(Cc2cc(OC)c(OC)c(OC)c2)cc2c1[Si](C(C)C)(C(C)C)O[C@H]2c1ccccc1`, the z-score was 0.0217.

As for `COC(=O)[C@]1(CCC(=O)OC(C)(C)C)N=C(c2ccc(OCCCO)cc2)O[C@@H]1c1ccccc1N=[N+]=[N-]`, the z-score was 33.8 (active).

Regarding `C[C@@H]1ON(c2ccc(I)cc2)[C@H](c2cccc(NC(=O)OCC3c4ccccc4-c4ccccc43)c2)[C@H]1C(=O)N1C(=O)OC[C@H]1Cc1ccccc1`, the z-score is 1.33.

For the compound `CC1CC/C=C\[C@H]2OC34C=CCN(C(C)(C)C)C(=O)[C@H]3N(CCCO)C(=O)[C@@H]4C2C(=O)O1` (stereo partly specified), the z-score was 1.14.

Consider `COc1ccc([Si](C)(C)[C@H]2[C@H](CC(=O)N3Cc4ccccc4C[C@H]3CO)O[C@@]3(C(=O)N(c4ccccc4)c4ccccc43)[C@@H]2C)cc1`, for which the z-score is -0.776.

With `CCCNC(=O)[C@@]1(Sc2ccc(C)cc2)CC(=O)N(Cc2ccccc2Cl)[C@@H]1c1ccc(CO)cc1I`, the z-score is 1.82.

For `N#Cc1ccc(-c2cccc(=O)o2)cc1`, the z-score is 0.805.

In the case of `CCCCC(O)C1C=CC2C(=O)N(c3ccccc3)C(=O)C2N1Nc1ccccc1` (stereo unspecified), the z-score is 1.77.

`CC(C)=CCCC=C(C)C(O)C1C=CC2C(=O)N(c3ccccc3)C(=O)C2N1Nc1ccc(C#N)cc1` (stereo unspecified): the z-score was 2.31.

With `COCCOC(=O)N1C(=O)[C@@]2(c3cc(C#CC4(O)CCCCCC4)ccc31)[C@H](c1ccc(O)cc1)N1[C@H](c3ccccc3)[C@H](c3ccccc3)OC(=O)[C@H]1[C@@H]2C(=O)N1CCCCCCC1`, the z-score is 0.367.

Regarding `COCCOC(=O)N1C(=O)[C@@]2(c3cc(C#Cc4ccc(OC)cc4)ccc31)[C@H](c1ccc(OCCO)cc1)N1[C@H](c3ccccc3)[C@H](c3ccccc3)OC(=O)[C@H]1[C@@H]2C(=O)NC[C@H](O)c1ccccc1`, the z-score is 7.99.

With `O=C(N1CCOCC1)[C@@]1(Cc2ccccc2)COC(c2ccc(OCCCO)cc2)=N1`, the z-score is -1.39.

For the compound `COC(=O)c1cccc([C@H]2OC(=CC(=O)OC(C)C)C[C@@H](c3cccc(C(=O)OC)c3)O2)c1`, the z-score was -1.39.

`CN1C(=O)[C@@H]2[C@@H](CC(COc3ccccc3)=C3[C@@H](CCc4ccccc4)OB(O)C[C@@H]32)C1=O`: the z-score was -0.862.

As to `C=C(COC)C(=O)CC[C@@H](OC(=O)c1ccccc1-c1ccccc1C(=O)O)c1ccc(OCCO)cc1`, the z-score is -0.856.

As for `C=C(CCCC)C(=O)CC[C@H](OC(=O)c1ccccc1-c1ccccc1C(=O)O)c1ccc(OCCO)cc1`, the z-score was -1.88.

For the compound `C[N+](C)(C)CCCC[C@@H]1NC(=O)[C@H]2C[C@@H](C(=O)NCCCCCNC(=O)CS)[C@@H](c3cccc(OCCO)c3)N2C1=O`, the z-score was -0.451.

Regarding `CC(C)NC(=O)[C@@]1(c2ccc([N+](=O)[O-])cc2)CC(=O)N(CC23CC4CC(CC(C4)C2)C3)[C@@H]1c1ccc(CO)cc1`, the z-score is 0.937.

For `CC(=O)OCC1C2CC[C@H]3C(OCc4ccc(F)cc4C(F)(F)F)OC[C@]4(C)[C@H]3C2=C(CN4C(=O)OC(C)(C)C)[C@H](C)C1COC(C)=O` (stereo partly specified), the z-score was 1.15.

`CC(C)(C)OC(=O)CC[C@]1(C(=O)NCC(O)CO)N=C(c2ccc(OCCCO)cc2)O[C@H]1c1ccccc1N=[N+]=[N-]` (stereo partly specified): the z-score was -0.517.

Take `CCOC(=O)C1=CCC(c2cc3ccccc3[nH]2)N(CCN2CC(C(=O)OCC)=CCC2c2cc3ccccc3[nH]2)C1` (stereo unspecified): the z-score is -0.34.

As for `COCC(=C=CC[C@H](O)c1ccccc1OCCO)C[C@H](O)COCc1ccccc1`, the z-score was -0.619.

Take `CN(C)CCCCNC(=O)[C@H]1C[C@H]2C(=O)N3CCC[C@H]3C(=O)N2[C@H]1c1cccc(OCCO)c1`: the z-score is 0.751.

For the compound `COCCCNC(=O)[C@@H]1c2ccccc2C(=O)N(Cc2ccc(OC(F)(F)F)cc2)[C@H]1c1ccc(CO)cc1`, the z-score is -0.97.

On to `COc1ccc(C#Cc2ccc3c(c2)[C@]2(C(=O)N3)[C@H](C(=O)O)[C@H]3C(=O)O[C@H](c4ccccc4)[C@H](c4ccccc4)N3[C@@H]2c2ccccc2OCCO)cc1`, for which the z-score was 0.705.

For `O=C1O[C@H](Cc2ccccc2)[C@@H]2[C@H]3C=CCCC=C3CN2[C@H]1Cc1ccc(O)cc1`, the z-score was -0.621.
